GPR151 activ: activates the human receptor GPR151 | activation, % at 11.2 µM | Q8TDV0 | 650,000 tested, 1% active | PathHunter beta-arrestin GPR151 cells, luminescence | AID 1508602; in the data active means activation above about 4.9%
MITF inh: blocks human microphthalmia-associated transcription factor. AlphaScreen MITF homodimerization, bead proximity signal. inhibition, % at 2.6 µM. 650,000 tested, 0.91% active. AID 1259374; in the data active means inhibition above about 50%
Target sequence (O75030 whole entry, looked up): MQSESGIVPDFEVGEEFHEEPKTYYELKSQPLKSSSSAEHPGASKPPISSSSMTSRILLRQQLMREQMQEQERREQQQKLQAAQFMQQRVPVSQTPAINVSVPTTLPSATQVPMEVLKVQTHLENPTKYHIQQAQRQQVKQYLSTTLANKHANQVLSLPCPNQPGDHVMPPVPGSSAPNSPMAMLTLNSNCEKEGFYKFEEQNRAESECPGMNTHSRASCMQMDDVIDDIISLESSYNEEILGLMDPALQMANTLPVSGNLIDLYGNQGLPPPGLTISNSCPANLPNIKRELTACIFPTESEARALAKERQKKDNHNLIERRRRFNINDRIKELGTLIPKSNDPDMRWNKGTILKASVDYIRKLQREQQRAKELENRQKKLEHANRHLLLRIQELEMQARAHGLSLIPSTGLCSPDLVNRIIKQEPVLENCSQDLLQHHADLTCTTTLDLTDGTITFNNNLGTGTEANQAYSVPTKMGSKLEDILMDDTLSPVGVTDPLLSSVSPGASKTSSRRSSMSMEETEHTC
TEAD-YAP block: TEAD-YAP interaction inhibition; HEK-TIYL cells, TEAD-Gal4/YAP UAS-luciferase luminescence; AID 1259422; inhibition, % at 9.12 µM; 640,000 tested, 1.4% active; in the data active means inhibition above about 32%
FBW7 activator: human FBW7 E3 ligase activation, primary screen; Q969H0; AlphaScreen FBW7–phospho-cyclin E peptide binding, activator screen; normalized activity (activation), % at 26.1 µM; 650,000 tested, 0.13% active; in the data active means normalized activity above about 1.9%;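 further: purified mutant Fbw7 with reduced substrate affinity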
GPR151 conf act: human GPR151 activation, confirmation screen | shares compounds with GPR151 activ | GPR151 PathHunter beta-arrestin cells, luminescence, 90 min; % of EA-reagent control over plate median | activation, % at 11.2 µM | 6,700 tested, under 10 active | AID 1508609;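 active means mean percent activation across replicates above the confirmation screen cutoff of 4.91%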
GPR119 counter: activates human GPR119 in a GPR151 counter-screen; shares compounds with GPR151 activ; GPR119 PathHunter beta-arrestin cells, luminescence, 90 min; 0 = compound-well median, 100 = enzyme-acceptor control; activation, % at 11.2 µM; 6,700 tested, 0.3% active;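 active means mean percent activation in the counterscreen above 29.09%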;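 further: counterscreen on off-target GPR119 to flag nonselective hits from the GPR151 activator screen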
Hits are given with their value; - = inactive; . = not tested or not shown; ! = not active in a repeat. Shown are actives, neighbours in structure and some others; about 3.5% of the full set was active somewhere.

SMILES | GPR151 activ | MITF inh | TEAD-YAP block | FBW7 activator | GPR151 conf act | GPR119 counter
Cc1ccc(-c2nnc(SCC(=O)N3CC(C)CC(C)C3)o2)cc1 (centres undefined) | - | - | - | - | . | .
CC(NC(=O)Nc1ccc(S(N)(=O)=O)cc1)(C(F)(F)F)C(F)(F)F | 4.9 | - | - | - | - | -
CCOC(=O)c1oc2ccccc2c1NC(=O)C1COc2ccccc2O1 (centres undefined) | 5.5 | - | - | - | - | -
CCOC(=O)c1ccc2c(c1)C1C=CCC1C(c1ccc(Cl)cc1)N2 (centres undefined) | - | - | - | - | . | .
O=C(Nc1ccc(Cl)c(C(F)(F)F)c1)N1CCc2nc(N3CCCC3)[nH]c(=O)c2C1 | - | - | - | - | . | .
COc1ccc(C(=O)N/N=C(\C)c2ccc(OC)c(Br)c2)cc1 | 6.3 | - | - | - | - | -
O=C(NCc1nnc2n1CCN(C/C(Cl)=C/c1ccccc1)CC2)c1cccc(F)c1 | 9.2 | - | - | - | - | -
c1ccc(Cn2cc(-c3ccc(Nc4nccc(-c5cncc(N6CCOCC6)c5)n4)cc3)cn2)cc1 | 6.8 | - | - | - | - | -
CCOc1ccc(-c2nc(-c3cc(C)n(CCOC)c3C)cs2)cc1 | - | - | - | - | . | .
N#Cc1ccc(C(=O)NCc2nc(-c3ccncc3)n[nH]2)cc1 | 5.3 | - | - | - | - | -
COc1ccc(S(=O)(=O)NCC2CCCN(CCCC3CCCC3)C2)cc1 (centres undefined) | 5.8 | - | - | - | - | -
CCOC(=O)c1ccccc1NC(=O)C(C)N(c1ccc(C)cc1)S(C)(=O)=O (centres undefined) | 5.9 | - | - | - | - | -
COCCCNC(=O)CCc1c(C)nc2cc(-c3ccccc3)nn2c1C | 5.3 | - | - | - | - | -
Nn1c(O)c(C2=c3cc(F)ccc3=NC2=O)sc1=S | 6.0 | - | - | - | - | -
Oc1ccccc1/C=N\Nc1nc2ccccc2[nH]1 | - | - | - | - | . | .
O=C(Nc1cccc2cccnc12)c1cc2c(ccc3ccccc32)oc1=O | - | - | - | - | . | .
O=C(O)CC1c2ccccc2CCN1S(=O)(=O)c1ccc(Cl)cc1 (centres undefined) | 6.0 | - | - | - | - | -
CCOC(=O)C(C)Oc1ccc2c(=O)c(Oc3cccc(OC)c3)coc2c1 (centres undefined) | 11 | - | - | - | - | -
CC(=O)Nc1nnc(SCc2cc(=O)c(OC(=O)c3ccccc3[N+](=O)[O-])co2)s1 | 6.4 | - | - | - | - | -
COc1ccc(-c2nnc(SCc3nnc(-c4ccccc4)o3)o2)cc1 | - | - | - | - | . | .
CCOc1ccc(NC(=O)C2=CCN(S(=O)(=O)c3ccccc3)CC2)cc1 | 5.4 | - | - | - | - | -
O=C1NCCN(CC2CCCCC2)C1CC(=O)N1CCN(c2ccccc2F)CC1 (centres undefined) | - | - | - | - | . | .
CN(C)N1C(N)=C(C#N)C(c2cccc(Cl)c2Cl)C2=C1CCCC2=O (centres undefined) | 5.1 | - | - | - | - | -
Cc1cc(-c2ccccc2)n(-c2cc(Cl)ncn2)n1 | - | - | - | - | . | .
COc1cccc(/C=N/NC(=O)COc2ccc3ccccc3c2)c1 | - | - | - | - | . | .
SMILES | GPR151 activ | MITF inh | TEAD-YAP block | FBW7 activator | GPR151 conf act | GPR119 counter
N#Cc1c(-c2cccc([N+](=O)[O-])c2)c(C#N)c(=O)n(N)c1N | - | - | - | - | . | .
CC(C)(Oc1ccc(Cl)cc1)C(=O)N1CCCC1 | - | - | - | - | . | .
Nc1cc(Cl)ccc1N1CCCCC1 | - | - | - | - | . | .
CCOc1c(S(=O)(=O)NCc2ccco2)ccc(Cl)c1Cl | 6.3 | - | - | - | - | -
O=CN1CCN(S(=O)(=O)c2cccc(C(F)(F)F)c2)CC1 | - | - | - | - | . | .
CCCCCCc1cnc(-c2ccc(Br)cc2)nc1 | - | - | - | - | . | .
Cc1cc(C(=O)N/N=C/c2cc3c(cc2Cl)OCO3)n[nH]1 | - | - | - | - | . | .
Cc1cc2nnc(SCC(=O)NCCc3ccccc3)n2c2ccccc12 | - | - | - | - | . | .
N#CCCn1cc(C=O)c(-c2ccc(-c3ccccc3)cc2)n1 | 5.5 | - | - | - | - | -
COCCNC(=O)c1cc(-c2cccc(O)c2)on1 | - | - | - | - | . | .
Nn1c(SCC(=O)c2ccc([N+](=O)[O-])cc2)nc2ccccc2c1=O | - | - | - | - | . | .
Cc1occc1C(=O)N/N=C/C1CCCCC1 | - | - | - | - | . | .
CCN1/C(=C/c2cc[n+](C)cc2)C=Cc2cc(OC)ccc21 | - | - | - | - | . | .
Cc1onc(-c2ccccc2)c1C(=O)N1CCC[C@@H]2CN(Cc3cccs3)CC[C@H]21 | - | - | - | - | . | .
CC(=O)c1cccc(NC(=O)C(C)N2C(=O)C3C4C=CC(C5CC45)C3C2=O)c1 (centres undefined) | - | - | - | - | . | .
COc1cc(/C=N/N2C(C)CCCC2C)cc(Br)c1O (centres undefined) | 8.2 | - | - | - | - | -
CCC1CCc2c(sc3nc(SCC(=O)Nc4c(C)cccc4C)n(-c4ccccc4)c(=O)c23)C1 (centres undefined) | 8.1 | - | - | - | - | -
O=C(Cn1c(-c2cccnc2)nc2ccccc21)N1CCCCCC1 | 5.6 | - | - | - | - | -
O=c1nc2s/c(=C/c3cccs3)c(=O)n2nc1Cc1ccc(F)cc1 | 5.0 | - | - | - | - | -
CS(=O)(=O)N(Cc1ccccc1Cl)c1ccc(C(=O)N2CCCC2)cc1 | 9.2 | - | - | - | - | -
NC(=O)c1nsc(C(=O)N(CC(=O)NCC2CCCO2)Cc2cccnc2)c1N (centres undefined) | - | - | - | - | . | .
COc1ccc2o/c(=N\NC(=O)c3ccccc3Nc3ccccc3)c(C(N)=O)cc2c1 | 22 | - | - | - | - | -
COc1ccc(-c2cc(C(F)(F)F)n3ncc(C(=O)Nc4cccc(Cl)c4C)c3n2)cc1OC | - | - | - | - | . | .
CC(C)(C)NS(=O)(=O)c1ccc2nc(NC(=O)c3cccnc3)sc2c1 | 6.2 | - | - | - | - | -
O=C1CC(N2CCN(c3ccc(Cl)cc3)CC2)C(=O)N1c1ccccc1F (centres undefined) | - | - | - | - | . | .
SMILES | GPR151 activ | MITF inh | TEAD-YAP block | FBW7 activator | GPR151 conf act | GPR119 counter
C/C(CC(=O)Nc1ccc2c(c1)OCCO2)=N\NC(=O)C(=O)Nc1ccc(C)cc1 | 7.0 | - | - | - | - | -
CCOC(=O)C(C#N)C(=O)c1ccc(N2C(=O)CCC2=O)cc1 (centres undefined) | 6.6 | - | - | - | - | -
CN(C)c1ccc(/C=C2\N=C(c3ccccc3F)N(c3ccc(Br)cc3)C2=O)cc1 | - | - | - | - | . | .
O=C1C(=O)N(CCOc2ccc(Cl)cc2)c2ccccc21 | - | - | - | - | . | .
O=C(Nc1ccccn1)c1ccccc1Cl | 6.0 | - | - | - | - | -
CCOc1cccc(C2NC(=O)NC(C)=C2C(=O)OC2CCCCCC2)c1 (centres undefined) | 5.7 | - | - | - | - | -
C/C(=N\Nc1ccc(C(F)(F)F)cn1)c1ccncc1 | 6.4 | - | - | - | - | -
